Results as given in the supplement of paper PMC11732987, “Enantioselective OTUD7B fragment discovery through chemoproteomics screening and high-throughput optimisation” (Communications Chemistry, 2025).

Experiments:
Experiment in all cases: log2 ratio of Biotin-Ahx-Ub-VS probe labelling (fragment/DMSO); higher = less target engagement (more negative = stronger competition), active = hit call of the paper (q ≤ 0.05, log2 ratio ≤ -1)
Settings in all cases: compound concentration: 200 uM; treatment time: 3 h
[1] = target: T1, USP42 (UniProt Q9H9J4)
T1 sequence (whole entry): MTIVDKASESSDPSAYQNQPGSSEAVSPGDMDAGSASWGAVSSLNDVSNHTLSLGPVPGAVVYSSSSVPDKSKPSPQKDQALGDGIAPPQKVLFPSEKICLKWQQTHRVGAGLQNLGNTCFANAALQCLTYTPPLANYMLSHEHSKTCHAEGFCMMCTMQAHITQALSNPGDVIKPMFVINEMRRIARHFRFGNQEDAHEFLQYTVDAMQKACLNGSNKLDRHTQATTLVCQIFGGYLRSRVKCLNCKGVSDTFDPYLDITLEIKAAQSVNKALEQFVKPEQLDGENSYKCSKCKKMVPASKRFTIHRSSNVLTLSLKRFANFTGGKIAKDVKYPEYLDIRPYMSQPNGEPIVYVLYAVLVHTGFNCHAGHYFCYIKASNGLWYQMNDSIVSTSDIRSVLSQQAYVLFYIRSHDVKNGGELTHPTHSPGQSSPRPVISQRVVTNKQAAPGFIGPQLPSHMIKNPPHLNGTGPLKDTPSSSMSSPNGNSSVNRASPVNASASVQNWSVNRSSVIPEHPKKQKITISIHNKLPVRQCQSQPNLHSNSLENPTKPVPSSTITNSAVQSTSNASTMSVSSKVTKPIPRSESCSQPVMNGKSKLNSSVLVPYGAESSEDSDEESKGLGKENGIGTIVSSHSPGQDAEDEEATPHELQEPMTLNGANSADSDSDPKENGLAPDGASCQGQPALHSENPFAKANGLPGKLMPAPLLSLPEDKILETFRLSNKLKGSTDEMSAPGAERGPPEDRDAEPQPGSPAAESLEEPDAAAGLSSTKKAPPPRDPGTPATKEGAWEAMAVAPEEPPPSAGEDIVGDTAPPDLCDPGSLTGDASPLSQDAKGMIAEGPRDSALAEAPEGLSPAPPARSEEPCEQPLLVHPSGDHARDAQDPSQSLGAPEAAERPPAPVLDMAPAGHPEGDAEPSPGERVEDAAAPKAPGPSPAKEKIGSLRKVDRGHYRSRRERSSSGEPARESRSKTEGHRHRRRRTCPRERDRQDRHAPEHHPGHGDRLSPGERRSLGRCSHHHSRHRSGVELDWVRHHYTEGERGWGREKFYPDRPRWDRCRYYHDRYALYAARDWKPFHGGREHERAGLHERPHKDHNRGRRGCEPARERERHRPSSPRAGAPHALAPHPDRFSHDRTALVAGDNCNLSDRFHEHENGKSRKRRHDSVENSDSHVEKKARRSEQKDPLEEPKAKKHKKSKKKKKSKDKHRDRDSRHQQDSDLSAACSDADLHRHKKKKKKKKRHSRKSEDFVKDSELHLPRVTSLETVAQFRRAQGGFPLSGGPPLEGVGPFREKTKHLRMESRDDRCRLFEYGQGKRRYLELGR
Method in brief: (§1)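 Labelling with Biotin-Ahx-Ub-VS (0.5 µM final, 1 h) followed a 3 h triplicate treatment of HEK293T lysate (495 µg per sample, Tris/CHAPS/IGEPAL buffer with protease inhibitors) with fragment at 200 µM or vehicle. Labelled DUBs were NeutrAvidin-enriched, digested with LysC and trypsin, and run by diaPASEF LC-MS/MS. The values, average log2 fragment/vehicle ratios by unpaired t-test, come from global-median-normalised Spectronaut label-free quantities. Proteins with ≥2 unique peptides were used.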

[2] = target: USP46 (UniProt P62068)
Method in brief: as §1

[3] = target: T2, USP47 (UniProt Q96K76)
T2 sequence (whole entry): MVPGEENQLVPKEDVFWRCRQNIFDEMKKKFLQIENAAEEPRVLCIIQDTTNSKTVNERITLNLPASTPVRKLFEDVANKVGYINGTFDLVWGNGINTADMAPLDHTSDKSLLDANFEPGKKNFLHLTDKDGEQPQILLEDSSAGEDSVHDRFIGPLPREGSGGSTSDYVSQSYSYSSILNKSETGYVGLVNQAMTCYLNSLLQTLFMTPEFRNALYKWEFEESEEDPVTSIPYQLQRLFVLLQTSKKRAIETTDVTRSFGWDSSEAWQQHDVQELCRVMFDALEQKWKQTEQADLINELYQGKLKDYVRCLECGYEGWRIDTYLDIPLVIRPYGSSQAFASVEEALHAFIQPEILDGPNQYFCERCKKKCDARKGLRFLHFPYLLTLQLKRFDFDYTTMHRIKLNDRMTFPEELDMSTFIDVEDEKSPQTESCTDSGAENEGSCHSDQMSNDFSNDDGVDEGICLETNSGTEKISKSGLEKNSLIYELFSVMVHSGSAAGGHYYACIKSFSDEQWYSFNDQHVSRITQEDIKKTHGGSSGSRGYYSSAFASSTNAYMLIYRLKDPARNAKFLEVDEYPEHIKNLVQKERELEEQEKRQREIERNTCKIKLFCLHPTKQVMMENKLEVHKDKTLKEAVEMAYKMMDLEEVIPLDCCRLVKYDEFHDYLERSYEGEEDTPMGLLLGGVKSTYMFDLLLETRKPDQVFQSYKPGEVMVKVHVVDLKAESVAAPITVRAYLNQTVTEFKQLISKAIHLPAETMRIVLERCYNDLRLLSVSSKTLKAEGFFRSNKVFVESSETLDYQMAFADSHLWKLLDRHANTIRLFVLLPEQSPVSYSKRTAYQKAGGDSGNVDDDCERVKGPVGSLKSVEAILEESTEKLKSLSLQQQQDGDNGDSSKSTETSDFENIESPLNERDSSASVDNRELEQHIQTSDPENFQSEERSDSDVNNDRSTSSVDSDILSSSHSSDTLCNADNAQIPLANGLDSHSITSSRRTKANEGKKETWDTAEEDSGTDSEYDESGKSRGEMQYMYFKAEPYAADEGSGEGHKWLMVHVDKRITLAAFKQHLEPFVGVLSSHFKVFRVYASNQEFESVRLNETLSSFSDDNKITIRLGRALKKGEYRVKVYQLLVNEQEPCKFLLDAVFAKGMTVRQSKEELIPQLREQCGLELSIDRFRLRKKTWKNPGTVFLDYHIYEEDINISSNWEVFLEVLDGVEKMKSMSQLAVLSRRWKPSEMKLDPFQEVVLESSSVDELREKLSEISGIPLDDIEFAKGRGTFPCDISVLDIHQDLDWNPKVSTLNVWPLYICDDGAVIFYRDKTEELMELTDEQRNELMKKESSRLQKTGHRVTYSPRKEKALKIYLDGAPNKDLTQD
Method in brief: as §1

[4] = target: T3, USP48 (UniProt Q86UV5)
T3 sequence (whole entry): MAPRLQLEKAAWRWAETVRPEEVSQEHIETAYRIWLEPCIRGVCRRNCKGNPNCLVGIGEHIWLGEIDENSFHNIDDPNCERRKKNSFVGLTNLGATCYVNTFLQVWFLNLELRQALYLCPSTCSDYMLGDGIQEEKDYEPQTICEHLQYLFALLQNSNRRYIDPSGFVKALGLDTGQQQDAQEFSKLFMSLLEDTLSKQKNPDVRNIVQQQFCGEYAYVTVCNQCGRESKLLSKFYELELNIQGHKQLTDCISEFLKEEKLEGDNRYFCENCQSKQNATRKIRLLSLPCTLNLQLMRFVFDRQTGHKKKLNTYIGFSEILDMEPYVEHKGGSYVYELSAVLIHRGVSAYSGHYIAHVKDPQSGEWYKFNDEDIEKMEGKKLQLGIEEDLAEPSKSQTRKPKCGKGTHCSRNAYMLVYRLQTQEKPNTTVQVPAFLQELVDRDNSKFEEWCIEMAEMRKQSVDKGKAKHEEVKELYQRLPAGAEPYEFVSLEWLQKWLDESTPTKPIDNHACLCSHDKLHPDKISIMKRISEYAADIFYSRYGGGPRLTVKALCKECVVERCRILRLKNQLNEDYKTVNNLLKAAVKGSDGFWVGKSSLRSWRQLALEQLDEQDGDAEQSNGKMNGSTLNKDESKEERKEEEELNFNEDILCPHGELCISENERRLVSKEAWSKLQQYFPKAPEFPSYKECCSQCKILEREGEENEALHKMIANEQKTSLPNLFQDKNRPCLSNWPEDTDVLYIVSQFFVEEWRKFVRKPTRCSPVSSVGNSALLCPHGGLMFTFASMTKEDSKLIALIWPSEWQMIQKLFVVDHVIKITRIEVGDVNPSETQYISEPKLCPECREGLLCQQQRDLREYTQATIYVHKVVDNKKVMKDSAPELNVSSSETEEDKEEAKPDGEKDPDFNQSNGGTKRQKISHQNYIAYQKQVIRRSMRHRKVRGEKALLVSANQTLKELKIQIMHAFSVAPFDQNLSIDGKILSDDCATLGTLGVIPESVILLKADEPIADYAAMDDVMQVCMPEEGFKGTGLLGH
Method in brief: as §1

[5] = target: T4, USP5 (UniProt P45974)
T4 sequence (whole entry): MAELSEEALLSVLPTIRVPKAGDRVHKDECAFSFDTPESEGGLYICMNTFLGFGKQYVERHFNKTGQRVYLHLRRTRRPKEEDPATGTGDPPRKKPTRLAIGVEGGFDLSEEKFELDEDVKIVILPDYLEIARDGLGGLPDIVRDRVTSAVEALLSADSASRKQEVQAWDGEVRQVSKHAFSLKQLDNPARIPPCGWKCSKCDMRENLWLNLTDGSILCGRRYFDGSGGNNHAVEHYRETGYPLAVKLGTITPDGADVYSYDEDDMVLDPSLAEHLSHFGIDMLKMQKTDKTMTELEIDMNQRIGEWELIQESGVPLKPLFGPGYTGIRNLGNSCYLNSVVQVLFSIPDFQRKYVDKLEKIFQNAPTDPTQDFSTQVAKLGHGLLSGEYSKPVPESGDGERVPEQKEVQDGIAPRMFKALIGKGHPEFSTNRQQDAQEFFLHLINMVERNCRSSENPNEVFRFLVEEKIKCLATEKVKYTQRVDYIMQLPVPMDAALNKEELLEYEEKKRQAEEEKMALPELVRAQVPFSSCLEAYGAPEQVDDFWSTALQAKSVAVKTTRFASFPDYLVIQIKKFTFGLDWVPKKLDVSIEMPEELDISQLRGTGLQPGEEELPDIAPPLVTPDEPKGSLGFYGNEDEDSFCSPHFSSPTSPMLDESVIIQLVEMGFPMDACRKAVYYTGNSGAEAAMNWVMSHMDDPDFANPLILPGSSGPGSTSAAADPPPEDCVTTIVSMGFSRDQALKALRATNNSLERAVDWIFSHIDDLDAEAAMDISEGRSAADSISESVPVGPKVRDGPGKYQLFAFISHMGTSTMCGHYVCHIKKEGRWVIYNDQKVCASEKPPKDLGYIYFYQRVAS
Method in brief: as §1

[6] = target: USP54 (UniProt Q70EL1)
Method in brief: as §1

[7] = target: USP7 (UniProt Q93009)
Method in brief: as §1

[8] = target: T5, USP8 (UniProt P40818)
T5 sequence (whole entry): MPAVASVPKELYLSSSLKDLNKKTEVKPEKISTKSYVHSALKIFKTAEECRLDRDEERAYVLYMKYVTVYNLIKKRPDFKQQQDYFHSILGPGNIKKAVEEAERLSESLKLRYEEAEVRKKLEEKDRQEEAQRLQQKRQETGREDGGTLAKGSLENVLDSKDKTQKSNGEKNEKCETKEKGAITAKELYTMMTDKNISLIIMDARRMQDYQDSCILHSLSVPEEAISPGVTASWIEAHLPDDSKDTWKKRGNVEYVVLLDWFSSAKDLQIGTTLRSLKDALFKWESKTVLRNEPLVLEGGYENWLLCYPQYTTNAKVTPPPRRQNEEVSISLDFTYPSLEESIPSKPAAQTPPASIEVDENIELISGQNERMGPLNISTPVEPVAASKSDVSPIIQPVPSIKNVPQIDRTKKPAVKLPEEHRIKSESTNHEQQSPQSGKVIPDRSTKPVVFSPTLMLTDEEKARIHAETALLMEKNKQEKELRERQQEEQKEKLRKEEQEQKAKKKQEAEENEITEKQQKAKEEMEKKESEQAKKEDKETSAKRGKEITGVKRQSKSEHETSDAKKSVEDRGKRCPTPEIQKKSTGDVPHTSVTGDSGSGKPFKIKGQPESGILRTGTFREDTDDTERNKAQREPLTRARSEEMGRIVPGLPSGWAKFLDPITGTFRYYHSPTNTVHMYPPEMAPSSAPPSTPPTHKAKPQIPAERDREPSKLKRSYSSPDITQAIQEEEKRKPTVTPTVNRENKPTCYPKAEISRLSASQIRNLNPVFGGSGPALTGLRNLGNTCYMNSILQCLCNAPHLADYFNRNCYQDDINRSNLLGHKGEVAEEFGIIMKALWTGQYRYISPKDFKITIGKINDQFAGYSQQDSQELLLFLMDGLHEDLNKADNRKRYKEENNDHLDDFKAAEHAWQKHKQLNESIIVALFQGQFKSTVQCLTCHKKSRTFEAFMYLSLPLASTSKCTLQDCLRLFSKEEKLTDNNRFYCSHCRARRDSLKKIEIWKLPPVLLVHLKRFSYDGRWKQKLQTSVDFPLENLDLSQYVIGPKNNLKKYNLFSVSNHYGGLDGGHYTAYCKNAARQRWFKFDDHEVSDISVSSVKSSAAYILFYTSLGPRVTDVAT
Method in brief: as §1

[9] = target: USP9X (UniProt Q93008)
Method in brief: as §1

[10] = target: UniProt O00487
Method in brief: as §1

Measured: log2 ratio of Biotin-Ahx-Ub-VS probe labelling

Chain of USP54 (Q70EL1 whole entry): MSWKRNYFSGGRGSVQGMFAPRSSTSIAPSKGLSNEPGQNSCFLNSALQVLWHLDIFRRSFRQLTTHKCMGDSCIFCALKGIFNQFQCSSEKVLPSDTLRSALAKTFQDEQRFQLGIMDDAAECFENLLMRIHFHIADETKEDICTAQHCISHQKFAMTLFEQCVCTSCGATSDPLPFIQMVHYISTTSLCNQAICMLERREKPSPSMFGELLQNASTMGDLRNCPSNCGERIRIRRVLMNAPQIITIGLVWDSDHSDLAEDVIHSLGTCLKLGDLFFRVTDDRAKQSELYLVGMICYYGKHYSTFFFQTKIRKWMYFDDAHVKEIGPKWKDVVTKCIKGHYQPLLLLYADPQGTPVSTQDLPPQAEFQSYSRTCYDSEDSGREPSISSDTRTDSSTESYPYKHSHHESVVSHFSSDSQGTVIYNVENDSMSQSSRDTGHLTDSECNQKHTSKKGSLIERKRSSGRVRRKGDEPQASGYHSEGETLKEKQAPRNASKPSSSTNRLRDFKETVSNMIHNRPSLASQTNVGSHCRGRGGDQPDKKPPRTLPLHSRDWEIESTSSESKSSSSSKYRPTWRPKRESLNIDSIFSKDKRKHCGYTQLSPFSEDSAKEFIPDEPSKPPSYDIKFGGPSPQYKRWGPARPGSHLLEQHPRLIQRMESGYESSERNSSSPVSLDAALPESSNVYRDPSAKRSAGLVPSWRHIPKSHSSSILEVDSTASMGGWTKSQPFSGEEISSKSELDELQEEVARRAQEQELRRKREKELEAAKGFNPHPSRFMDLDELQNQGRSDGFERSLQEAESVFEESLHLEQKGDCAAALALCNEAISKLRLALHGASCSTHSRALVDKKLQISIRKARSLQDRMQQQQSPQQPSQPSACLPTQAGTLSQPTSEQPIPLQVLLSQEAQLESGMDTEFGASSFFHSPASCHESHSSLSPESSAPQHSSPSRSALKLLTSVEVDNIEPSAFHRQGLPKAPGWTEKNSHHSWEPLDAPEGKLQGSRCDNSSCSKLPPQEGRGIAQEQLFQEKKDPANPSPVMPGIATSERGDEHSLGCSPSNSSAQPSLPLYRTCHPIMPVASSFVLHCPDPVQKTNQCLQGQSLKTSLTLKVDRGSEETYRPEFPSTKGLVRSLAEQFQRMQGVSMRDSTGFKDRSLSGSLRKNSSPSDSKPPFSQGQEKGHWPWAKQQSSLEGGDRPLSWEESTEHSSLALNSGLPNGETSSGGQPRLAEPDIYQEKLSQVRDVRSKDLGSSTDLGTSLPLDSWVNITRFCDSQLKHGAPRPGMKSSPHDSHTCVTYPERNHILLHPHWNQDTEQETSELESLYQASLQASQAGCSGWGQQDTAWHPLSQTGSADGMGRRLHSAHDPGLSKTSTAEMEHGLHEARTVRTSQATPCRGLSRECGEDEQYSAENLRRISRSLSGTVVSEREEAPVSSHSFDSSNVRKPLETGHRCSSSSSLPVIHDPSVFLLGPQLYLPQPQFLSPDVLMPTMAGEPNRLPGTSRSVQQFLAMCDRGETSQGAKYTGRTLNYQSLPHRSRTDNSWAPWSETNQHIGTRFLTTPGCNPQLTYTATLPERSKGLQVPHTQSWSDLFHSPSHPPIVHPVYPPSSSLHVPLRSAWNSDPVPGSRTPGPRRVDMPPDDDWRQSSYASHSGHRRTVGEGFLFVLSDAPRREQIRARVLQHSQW
Chain of USP46 (P62068 whole entry): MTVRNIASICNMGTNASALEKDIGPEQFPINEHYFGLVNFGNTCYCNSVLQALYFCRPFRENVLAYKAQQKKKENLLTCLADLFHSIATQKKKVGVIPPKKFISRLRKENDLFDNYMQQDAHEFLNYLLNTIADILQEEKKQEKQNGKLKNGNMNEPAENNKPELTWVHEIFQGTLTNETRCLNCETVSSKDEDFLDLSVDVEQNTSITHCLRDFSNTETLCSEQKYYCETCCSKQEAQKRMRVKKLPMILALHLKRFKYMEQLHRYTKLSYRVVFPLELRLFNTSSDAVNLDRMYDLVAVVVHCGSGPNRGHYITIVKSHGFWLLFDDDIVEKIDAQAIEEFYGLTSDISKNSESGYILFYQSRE
Chain of UniProt O00487 (O00487 whole entry): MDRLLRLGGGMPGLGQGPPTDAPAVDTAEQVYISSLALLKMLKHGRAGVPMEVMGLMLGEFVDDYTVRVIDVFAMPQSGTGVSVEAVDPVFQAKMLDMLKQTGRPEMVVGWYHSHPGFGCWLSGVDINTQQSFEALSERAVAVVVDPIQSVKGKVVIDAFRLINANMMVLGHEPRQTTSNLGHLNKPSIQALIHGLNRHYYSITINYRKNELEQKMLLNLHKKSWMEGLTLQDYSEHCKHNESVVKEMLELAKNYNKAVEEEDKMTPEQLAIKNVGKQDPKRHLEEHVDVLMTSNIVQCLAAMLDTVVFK
Chain of USP9X (Q93008 whole entry): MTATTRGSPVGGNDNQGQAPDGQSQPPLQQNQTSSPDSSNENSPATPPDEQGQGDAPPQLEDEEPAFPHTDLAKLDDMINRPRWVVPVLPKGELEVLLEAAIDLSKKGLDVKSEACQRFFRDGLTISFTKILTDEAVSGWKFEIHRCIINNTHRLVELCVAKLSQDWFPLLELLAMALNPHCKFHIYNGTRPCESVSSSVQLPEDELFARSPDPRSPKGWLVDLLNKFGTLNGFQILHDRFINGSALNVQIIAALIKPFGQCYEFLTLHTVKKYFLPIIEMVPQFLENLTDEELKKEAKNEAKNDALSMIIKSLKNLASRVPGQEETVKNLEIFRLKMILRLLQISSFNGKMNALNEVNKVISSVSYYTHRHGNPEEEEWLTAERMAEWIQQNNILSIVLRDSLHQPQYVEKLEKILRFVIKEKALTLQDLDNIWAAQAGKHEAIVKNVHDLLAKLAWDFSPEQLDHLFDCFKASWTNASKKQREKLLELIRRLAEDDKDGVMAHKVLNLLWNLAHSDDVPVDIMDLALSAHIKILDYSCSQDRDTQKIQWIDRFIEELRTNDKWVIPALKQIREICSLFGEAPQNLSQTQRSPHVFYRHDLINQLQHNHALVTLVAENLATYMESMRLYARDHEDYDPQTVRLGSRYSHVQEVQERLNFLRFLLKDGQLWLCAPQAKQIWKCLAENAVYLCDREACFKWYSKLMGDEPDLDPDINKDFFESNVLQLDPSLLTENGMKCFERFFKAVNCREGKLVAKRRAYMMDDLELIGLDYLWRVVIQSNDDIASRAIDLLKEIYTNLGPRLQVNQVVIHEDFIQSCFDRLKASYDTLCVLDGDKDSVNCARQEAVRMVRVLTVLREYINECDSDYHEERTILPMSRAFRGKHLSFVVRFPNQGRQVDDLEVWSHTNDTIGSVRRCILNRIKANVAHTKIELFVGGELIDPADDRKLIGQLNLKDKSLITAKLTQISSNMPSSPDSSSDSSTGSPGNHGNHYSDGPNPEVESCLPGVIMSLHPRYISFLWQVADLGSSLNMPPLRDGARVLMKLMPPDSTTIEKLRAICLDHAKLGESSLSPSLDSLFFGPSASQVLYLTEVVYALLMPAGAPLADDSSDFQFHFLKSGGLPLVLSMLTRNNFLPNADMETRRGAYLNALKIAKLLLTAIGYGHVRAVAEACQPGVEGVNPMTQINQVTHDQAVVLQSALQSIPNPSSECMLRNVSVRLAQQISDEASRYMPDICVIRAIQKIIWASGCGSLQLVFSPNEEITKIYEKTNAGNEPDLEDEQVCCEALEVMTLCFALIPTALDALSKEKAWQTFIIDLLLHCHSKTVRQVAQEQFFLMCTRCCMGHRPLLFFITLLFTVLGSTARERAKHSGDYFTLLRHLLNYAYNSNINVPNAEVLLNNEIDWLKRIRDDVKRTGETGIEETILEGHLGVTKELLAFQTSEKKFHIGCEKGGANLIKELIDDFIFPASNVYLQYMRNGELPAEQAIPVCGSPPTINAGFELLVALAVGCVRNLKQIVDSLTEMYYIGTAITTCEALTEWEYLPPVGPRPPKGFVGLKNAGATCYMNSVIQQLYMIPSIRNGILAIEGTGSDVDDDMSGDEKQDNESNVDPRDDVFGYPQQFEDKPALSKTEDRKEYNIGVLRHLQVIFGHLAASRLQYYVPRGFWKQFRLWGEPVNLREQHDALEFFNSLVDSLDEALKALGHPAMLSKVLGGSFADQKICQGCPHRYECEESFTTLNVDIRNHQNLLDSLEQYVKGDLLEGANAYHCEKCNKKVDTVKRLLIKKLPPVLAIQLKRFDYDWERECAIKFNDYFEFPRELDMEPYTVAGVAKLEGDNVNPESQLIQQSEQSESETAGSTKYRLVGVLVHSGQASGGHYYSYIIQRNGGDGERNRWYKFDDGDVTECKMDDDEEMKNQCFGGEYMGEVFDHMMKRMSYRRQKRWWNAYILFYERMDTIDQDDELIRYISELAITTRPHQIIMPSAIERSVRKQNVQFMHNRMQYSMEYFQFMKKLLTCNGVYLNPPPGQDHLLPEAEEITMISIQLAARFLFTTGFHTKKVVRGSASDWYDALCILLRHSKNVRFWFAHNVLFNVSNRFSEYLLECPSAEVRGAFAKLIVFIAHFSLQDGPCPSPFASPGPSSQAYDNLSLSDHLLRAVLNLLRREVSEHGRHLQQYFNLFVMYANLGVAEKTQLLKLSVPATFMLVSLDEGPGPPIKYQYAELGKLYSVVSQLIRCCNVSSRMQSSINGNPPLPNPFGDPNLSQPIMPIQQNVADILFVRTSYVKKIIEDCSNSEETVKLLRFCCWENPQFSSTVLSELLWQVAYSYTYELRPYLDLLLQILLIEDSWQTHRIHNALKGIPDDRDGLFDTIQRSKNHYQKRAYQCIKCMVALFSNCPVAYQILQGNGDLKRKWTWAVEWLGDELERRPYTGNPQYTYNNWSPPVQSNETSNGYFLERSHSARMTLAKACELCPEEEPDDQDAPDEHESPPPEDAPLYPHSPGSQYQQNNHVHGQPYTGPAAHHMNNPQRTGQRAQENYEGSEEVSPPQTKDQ

Cc1cccn2cc(CCNC(=O)CCl)nc12.Cl
inactive: [1] 0.274 | [2] -0.16 | [3] 0.127 | [4] -0.182 | [5] -0.331 | [6] 0.0379 | [7] -0.51 | [8] -0.181 | [9] -0.145 | [10] -0.197
